Shown are actives, neighbours in structure and some others; about 1.9% of the full set was active somewhere.
PERK inh: block of dimerizer-induced PERK translation repression, primary screen, PERK inhibitor project, CHO PERK-DD cells, SEAP luminescence, HTS. Eukaryotic translation initiation factor 2-alpha kinase 3 (Homo sapiens), Q9NZJ5. inhibition, % at 5.6 µM. 0.17% of 220,000 active. CHO PERK-DD fusion, SEAP luminescence translation reporter. AID 1416, 2008;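 active = inhibition above the mean inhibition of all tested compounds plus 3 SD, set separately per screening campaign, cut at about 2.9% in these data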;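 also: PERK kinase domain activated by AP20187 dimerizer at 100 nM; 0% = DMSO with dimerizer and 100% = rapamycin at 8.4 µM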
GRK2 inh: compounds blocking aptamer binding on GRK2 – biochemical, human GRK2, bead flow cytometry, HTS, primary screen; Beta-adrenergic receptor kinase 1 (Homo sapiens), P25098; FAM-aptamer displacement from GRK2; inhibition of aptamer binding, % at 10 µM; 0.59% of 330,000 active; AID 488847, 2010;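 active = inhibition of aptamer binding above 40%, roughly 3 SD of noise, on plates passing a quality check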;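 also: median bead fluorescence of bound FAM aptamer so fluorescent compounds give negative values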
Target sequence (P25098 whole entry, looked up): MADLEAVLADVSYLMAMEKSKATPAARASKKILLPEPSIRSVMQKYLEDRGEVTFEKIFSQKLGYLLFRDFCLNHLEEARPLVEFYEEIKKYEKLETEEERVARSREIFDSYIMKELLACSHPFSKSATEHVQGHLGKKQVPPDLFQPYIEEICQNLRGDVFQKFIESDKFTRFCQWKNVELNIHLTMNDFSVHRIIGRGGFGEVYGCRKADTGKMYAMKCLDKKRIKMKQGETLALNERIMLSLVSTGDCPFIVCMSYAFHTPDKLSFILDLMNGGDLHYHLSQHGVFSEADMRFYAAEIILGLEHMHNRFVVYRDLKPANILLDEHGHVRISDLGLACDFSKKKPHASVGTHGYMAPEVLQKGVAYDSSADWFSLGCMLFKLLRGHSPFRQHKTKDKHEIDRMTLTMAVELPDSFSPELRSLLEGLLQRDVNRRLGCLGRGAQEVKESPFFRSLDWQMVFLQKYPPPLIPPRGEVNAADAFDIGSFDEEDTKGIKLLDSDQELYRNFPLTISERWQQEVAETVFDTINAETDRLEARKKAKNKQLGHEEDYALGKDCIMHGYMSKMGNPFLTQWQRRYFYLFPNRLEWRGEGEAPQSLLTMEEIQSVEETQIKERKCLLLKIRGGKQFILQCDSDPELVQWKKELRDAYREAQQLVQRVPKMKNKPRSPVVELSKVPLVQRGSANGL
eIF4H inh: human eIF4H binding inhibitors, primary screen, translation initiation inhibitor project, biochemical, uHTS, fluorescence polarization; eIF4H fluorescence polarization binding assay; inhibition, % at 35 µM; 0.94% of 290,000 active; Eukaryotic translation initiation factor 4H (Homo sapiens), Q15056;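 also: calls also rest on retests at 20 µM and on dose response follow-up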
PABP FP inh: PABP poly(A) RNA binding inhibitors, primary screen, biochemical, fluorescence polarization, uHTS; Polyadenylate-binding protein 1 (Homo sapiens), P11940; inhibition, % at 35 µM; 1% of 290,000 active; AID 2014, 2009;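 also: calls also rest on retests at 20 µM and on dose response follow-up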
MLLE-PAM2 inh: inhibitors of PABP1 MLLE–PAM2 peptide binding, primary screen, biochemical, fluorescence polarization, FITC-PAM2, GST-MLLE; Polyadenylate-binding protein 1 (Homo sapiens), P11940; 0.36% of 360,000 active; inhibition, % at 20 µM; in the data active = inhibition above about 35%, passing the limit was not always enough;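 also: plate controls were DMSO wells with GST-MLLE for no effect and wells lacking GST-MLLE protein for full effect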
Numbers without * were called inactive. Unless noted, no rule for the calls is given here.

How did COC(=O)c1ccc(CC(=O)c2c(C)cc(O)cc2O)o1 do in these assays?
PERK inh: 0.9; GRK2 inh: 7.0; eIF4H inh: 79.9*; PABP FP inh: 51.1*; MLLE-PAM2 inh: 1.0

What do the screens show for `CC/C(=N\Nc1ccc([N+](=O)[O-])cc1)c1ccccc1`?
PERK inh: 0.2; GRK2 inh: 0.0; eIF4H inh: 61.4; PABP FP inh: 126.4*; MLLE-PAM2 inh: -73.6

How did O=C(O)CCCN1C(=O)/C(=C\c2ccc(-c3nc4ccccc4s3)o2)SC1=S do in these assays?
PERK inh: 2.8; GRK2 inh: 13.0; eIF4H inh: 96.1*; PABP FP inh: 84.6*; MLLE-PAM2 inh: -98.6

What do the screens show for `C=CCn1cccc(C(=O)Nc2ccc(F)cc2)c1=O`?
GRK2 inh: 0.0; eIF4H inh: -5.3; PABP FP inh: 10.1; MLLE-PAM2 inh: 0.5

What do the screens show for `Cc1c(N)cc(N)cc1C(=O)O`?
PERK inh: 0.8; GRK2 inh: 1.0; eIF4H inh: 82.7*; PABP FP inh: 50.5*; MLLE-PAM2 inh: 0.3

Results for CC(=O)C1=C(O)C(=O)N(c2ccc(F)cc2)C1c1ccc(C)cc1 (stereo not given) ?
eIF4H inh: 4.6; PABP FP inh: 6.4; MLLE-PAM2 inh: 2.6

What do the screens show for `COc1cc(C2C(C#N)=C(N)Oc3c2ccc2ccccc32)ccc1OCC(=O)Nc1cccc(C)c1` (stereo not given)?
PERK inh: -0.2; GRK2 inh: 0.0; eIF4H inh: -3.5; PABP FP inh: -8.6; MLLE-PAM2 inh: 2.5

What do the screens show for `CCCCN1CC(N2CCN(CCN(C)C)CC2)CS1(=O)=O` (stereo not given)?
MLLE-PAM2 inh: 9.3

What do the screens show for `CCOC(=O)Cn1ccc(NC(=O)c2ccc3c(c2)OCO3)n1`?
GRK2 inh: 1.0; eIF4H inh: 4.3; PABP FP inh: 2.1; MLLE-PAM2 inh: -1.3

Results for CC(=O)Nc1ccc(C(=O)N2CCCC(c3cc(C(=O)NCc4cccnc4)no3)C2)cc1 (stereo not given) ?
MLLE-PAM2 inh: 3.8

How did COc1ccc(N)c2c1C(=O)c1ccccc1C2=O do in these assays?
PERK inh: -0.5; GRK2 inh: 8.0; eIF4H inh: 11.7; PABP FP inh: 3.0; MLLE-PAM2 inh: 9.7

Results for CCOC(=O)c1c(/N=C/N(C)C)sc(/C=N/Nc2ccccc2)c1-c1ccccc1Cl ?
PERK inh: 0.2; GRK2 inh: 4.0; eIF4H inh: -9.1; PABP FP inh: 94.8*; MLLE-PAM2 inh: -23.2

What do the screens show for `Cc1oc(-c2ccc(Cl)cc2)nc1CN1CCC(C(=O)NCc2cccnc2)CC1`?
PERK inh: -1.3; GRK2 inh: 2.0; eIF4H inh: -3.9; PABP FP inh: 4.4; MLLE-PAM2 inh: 0.5

Results for N#CCSc1nnc(CNc2ccc(F)cc2)o1 ?
PERK inh: 1.3; GRK2 inh: 2.0; eIF4H inh: 111.0*; PABP FP inh: 52.6*; MLLE-PAM2 inh: 48.1*

What do the screens show for `C/C(=N\NC(=O)c1cc(O)cc(O)c1)c1ccc(NC(=O)Cc2ccccc2)cc1`?
GRK2 inh: 52.0*; eIF4H inh: 100.6*; PABP FP inh: 94.0*; MLLE-PAM2 inh: 2.9

Results for Cc1ccccc1C1C(C#N)=C2N=C(N)c3c(sc4c3CCCCC4)N2C2=C1C(=O)CC(C)(C)C2 (stereo not given) ?
PERK inh: -0.3; GRK2 inh: 3.0; eIF4H inh: 114.2*; PABP FP inh: 86.8; MLLE-PAM2 inh: 13.2

Results for NC(=O)CC(NC(=O)Cc1cccc2ccccc12)c1ccc(N2CCN(c3ccccn3)CC2)c([N+](=O)[O-])c1 (stereo not given) ?
GRK2 inh: 0.0; eIF4H inh: 3.7; PABP FP inh: 11.5; MLLE-PAM2 inh: 2.1

Results for COc1cccc(CNC(=O)C2CCCN(C(=O)c3ccc(Cl)cc3)C2)c1 (stereo not given) ?
GRK2 inh: 3.0; MLLE-PAM2 inh: 4.8

How did CNc1cncc(C(=O)O)c1 do in these assays?
PERK inh: -0.1; GRK2 inh: 3.0; eIF4H inh: 44.5; PABP FP inh: 10.6; MLLE-PAM2 inh: -23.6

What do the screens show for `Oc1c(C(c2ccccc2)N2CCCCC2)sc2ncnn12` (stereo not given)?
PERK inh: 0.7; GRK2 inh: 1.0; eIF4H inh: -5.6; PABP FP inh: 4.5; MLLE-PAM2 inh: -7.0

Results for COc1cccc(NC(=O)C2(C)CCN2C(=O)CCc2ccc(Cl)cc2Cl)c1 (stereo not given) ?
MLLE-PAM2 inh: -5.0

What do the screens show for `Cc1cccc2nc(CSCc3ccco3)cn12`?
PERK inh: 0.3; GRK2 inh: 1.0; eIF4H inh: 75.5*; PABP FP inh: 71.9*; MLLE-PAM2 inh: 43.6*

Results for O=C(Nc1ccc(C(=O)N2CCOCC2)cc1)c1ccccc1Cl ?
MLLE-PAM2 inh: 13.7

How did O=C(/C=C/c1ccco1)NC(=S)Nc1ccccc1 do in these assays?
GRK2 inh: 2.0; eIF4H inh: 26.7; PABP FP inh: 7.9; MLLE-PAM2 inh: 9.8

Results for CCN(CC)C(=S)Nc1ccc(OC)cc1 ?
PERK inh: -0.2; GRK2 inh: 5.0; eIF4H inh: active; PABP FP inh: 69.2*; MLLE-PAM2 inh: -31.2

Results for CCCN(CCC)CCNC(=O)C1CCN(Cc2nc(-c3ccc(Cl)cc3)oc2C)CC1 ?
PERK inh: -1.2; GRK2 inh: 96.0*; eIF4H inh: -2.5; PABP FP inh: 10.5; MLLE-PAM2 inh: 12.4

Results for O=C(CCN1CCC2CCC(C2)C1)c1ccccc1 (stereo not given) ?
MLLE-PAM2 inh: 42.4*

What do the screens show for `O=C(c1ccc2nccnc2c1)N1CCN(c2cccc(C(F)(F)F)c2)CC1`?
GRK2 inh: 0.0; MLLE-PAM2 inh: -16.4

Results for OC(COCc1ccccc1)COCc1ccccc1 ?
MLLE-PAM2 inh: 16.3

Results for Cc1cccc(CSc2ccc(-c3ccco3)nn2)c1 ?
PERK inh: 0.9; GRK2 inh: 2.0; eIF4H inh: 51.9*; PABP FP inh: 58.6*; MLLE-PAM2 inh: 17.1

Results for O=C(O)c1ccc(NS(=O)(=O)c2ccc3c(c2)C2C=CCC2C(c2ccccc2F)N3)cc1 (stereo not given) ?
PERK inh: 1.3; eIF4H inh: 96.7; PABP FP inh: 81.4*; MLLE-PAM2 inh: -13.1

How did CCCOc1ccc(N)cc1N do in these assays?
PERK inh: -1.4; GRK2 inh: 10.0; eIF4H inh: 78.7*; PABP FP inh: 101.8*; MLLE-PAM2 inh: 11.3

Results for CC[n+]1c(/C=C/Nc2ccccc2)sc2ccccc21 ?
PERK inh: 2.1; GRK2 inh: 30.0; eIF4H inh: -1.2; PABP FP inh: 50.2*; MLLE-PAM2 inh: -104.8

How did COc1ccccc1OCCN1C(=O)S/C(=C\c2ccco2)C1=O do in these assays?
PERK inh: 0.0; GRK2 inh: 1.0; eIF4H inh: -13.4; PABP FP inh: -10.8; MLLE-PAM2 inh: -0.4
